Assay outcomes from PubChem BioAssay.
PAX8 inh HTS: inhibitors of PAX8 transcriptional activity in RMG-I cells | RMG-I TPO-luciferase reporter, SteadyGlo, 24 h | AID 652154 | hit rate 1.2% among 360,000 | inhibition, % at 12.6 µM;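 active = mean replicate inhibition at least 60% with every replicate also reaching 60%; inconclusive = only one of the two criteria is met; inactive = mean below 60% and not all replicates reaching 60%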;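 also: luciferase light reporting Pax8 driven TPO promoter activity; plate controls were median of neutral control wells for no effect and mitoxantrone controls for full effect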
LMP1 NFkB inh: inhibitors of Epstein-Barr LMP1-induced NF-kappaB reporter; LMP1-induced NF-kappaB luciferase reporter cells, luminescence; inhibition, % at 12.5 µM; hit rate 0.69% among 350,000; in the data active = inhibition above about 41%; inconclusive = no clear call, values can overlap the other calls;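 also: 0% = neutral control wells and 100% = reference inhibitor control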
TRPM1 prom inh: MITF TRPM1 promoter inhibition in SK-MEL-5 cells | SK-MEL-5 TRPM1 promoter luciferase, 24 h | inhibition, % at 12.5 µM | hit rate 0.83% among 330,000;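 active = mean inhibition across replicates of 60% or more, whatever share of single replicates reaches that level; inconclusive = some that reach 60%, reason not given; inactive = mean inhibition across replicates below 60%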
EWS-Fli inh: inhibitors of EWS/Fli oncoprotein transcriptional activity; inhibition, % at 12.6 µM; AID 651661; hit rate 0.67% among 350,000; A673 NR0B1-luciferase reporter, viability-normalised;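 active = mean inhibition of at least 50% after viability correction, with every replicate also passing that limit; inconclusive = mean reaches 50% but only one of two replicates passes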;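 also: firefly luciferase signal divided by Alamar Blue viability fluorescence both relative to DMSO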
Shn3 inh set2: reduces Shn3 3'UTR luciferase signal in osteoblasts | inhibition, % at 12.5 µM | Clone20 osteoblast Shn3 3'UTR firefly luciferase, 24 h | hit rate 0.52% among 360,000;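 active = mean inhibition of at least 75% with every replicate also reaching 75%; inconclusive = mean inhibition at least 75% but some replicate below; inactive = mean inhibition below 75%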;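 also: 0% = median of neutral control wells and 100% = pilot-screen positive control compound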
LGR2 antag: inhibitors of bursicon-induced Drosophila LGR2 receptor cAMP signaling. HEK293 LGR2, CRE-luciferase, bursicon-stimulated, 4 h. inhibition, % at 9.99 µM. hit rate 0.35% among 380,000;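 active = drop in luminescence signal, shown as inhibition above about 50% in the replicate tests, limit read from the data, passing the limit was not always enough; inconclusive = probably only some replicates passing the limit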;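 also: agonist challenge used bursicon conditioned medium at about half maximal strength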
Numbers without * were called inactive; ? = inconclusive; · = no result given. In the library only some 2.2% were active in any assay of this set; here they are far more common.

SMILES	PAX8 inh HTS	LMP1 NFkB inh	TRPM1 prom inh	EWS-Fli inh	Shn3 inh set2	LGR2 antag
CCC(COC(=O)c1ccccc1)Oc1cc(NCc2ccccc2)c2ncn(C(C)C)c2c1 (stereo unspecified)	64.1*	-8.2	14.7	-3.6	-19.0	-3.2
COc1ccc(-c2nnc3n2N=C(C)CS3)cc1	3.7	-0.6	9.2	·	-9.0	·
C[C@H]1CN([C@@H](C)CO)C(=O)c2cc(NC(=O)Nc3ccccc3)ccc2O[C@@H]1CN(C)CC1CCCCC1	0.3	·	·	0.2	·	-11.2
Cc1ccc(S(=O)(=O)N2CCCCC2)cc1NS(=O)(=O)c1ccccc1F	10.5	7.0	5.9	3.9	94.9*	·
COC(=O)[C@@]1(Cc2ccccc2)N=C(c2ccc(OCCCO)cc2)O[C@H]1c1ccccc1CN=[N+]=[N-]	96.3*	·	·	8.9	·	·
COc1ccc(-c2ccccc2[C@@H]2[C@H](C#N)N(C(=O)c3cccnc3)[C@H]2CO)cc1	-17.4	·	·	5.8	·	6.2
N#Cc1c(N)[nH]c(=S)c(C#N)c1-c1ccccc1	·	-14.2	1.6	·	51.2	·
C[C@@H]1CN([C@H](C)CO)C(=O)c2cccc(NC(=O)CCCCCC(=O)Nc3ccccc3N)c2O[C@H]1CN(C)Cc1ccc(-c2ccccc2)cc1	·	·	·	8.9	·	9.8
Cn1cccc1-c1cc(C(=O)N/N=C/c2cc(Br)ccc2O)[nH]n1	74.4*	33.2	62.0*	3.6	80.0	36.0
C[C@H](CO)N1C[C@H](C)[C@H](CN(C)Cc2cccc(C(F)(F)F)c2)Oc2ncc(-c3ccc(F)cc3)cc2C1=O	0.3	·	·	16.3	·	10.1
OCC1CCCC(n2cnc3c(=S)nc[nH]c32)O1 (stereo unspecified)	12.7	-21.4	59.7	1.2	-15.5	-15.8
Nc1cccnc1S(=O)(=O)c1ccccc1	-2.8	-1.7	-10.8	-8.1	6.6	-1.7
CN1CCCN(Cc2ccccc2Br)CC1	-4.4	-12.9	19.1	12.4	-3.9	14.4
CCNC(=O)C[C@H]1CC[C@@H]2[C@@H](COc3ccc(NC(=O)C4CCCCC4)cc3C(=O)N2C)O1	-9.5	·	·	-4.3	·	-16.6
Cc1nnc2n(Cc3ccccc3)c(=O)c3c4c(sc3n12)COC(C)(C)C4	·	0.8	3.3	·	-15.1	·
CC(=O)n1cc(N(C(=O)CCl)c2ccc(C)cc2)c2ccccc21	104.4*	-12.8	73.5*	40.1	·	-4.0
CCCN1[C@@H]2c3ccc(-c4ccccc4F)c(=O)n3C[C@@H]2[C@@H](CO)[C@@H]1C(=O)N1CCN(C)CC1	-1.5	·	·	-5.2	·	5.8
COc1ccc(Nc2ncnc3sccc23)cc1OC	-16.0	·	-50.0	-13.2	-0.6	-9.2
COc1ccc(C(=O)N/N=C/c2cc(Br)ccc2O)cc1OC	82.5*	11.3	65.6*	28.9	91.4*	9.5
Cc1ccc2c(CSc3nc4ccccc4c(=O)n3CCCO)cc(=O)oc2c1C	·	9.7	-0.3	·	1.1	·
Cc1ccc(-c2nc3ccc([N+](=O)[O-])cc3[nH]2)cc1	-51.3	-32.1	-14.5	-16.4	-11.2	54.1*
Cc1ccc(Cl)cc1N1CCN(C(=O)C2CCC(=O)N(C3CCCCCC3)C2)CC1 (stereo unspecified)	-2.7	26.4	23.3	·	86.5*	-2.3
CN(C)c1ccc(C=c2c3ccccc3n3c2cc(-c2ccc(Cl)cc2)[n+]3C)cc1	78.5*	22.1	97.0*	8.7	?	28.9
C=CCn1c(SCCN2CCOCC2)nc2c1c(=O)[nH]c(=O)n2C	11.0	-7.5	8.7	·	-3.7	·
CCN1/C(=C/c2ccc3cc(C)cc(C)c3[n+]2CC)Sc2cc(C)ccc21	101.5*	29.0	82.6*	75.7*	65.0	82.1*
SMILES	PAX8 inh HTS	LMP1 NFkB inh	TRPM1 prom inh	EWS-Fli inh	Shn3 inh set2	LGR2 antag
C[C@H](CO)N1C[C@H](C)[C@@H](CN(C)Cc2ccc3c(c2)OCO3)Oc2ccc(NC(=O)CCN3CCOCC3)cc2CC1=O	-4.1	·	·	-1.9	·	-7.9
C[C@H](O)C#Cc1cnc2c(c1)C(=O)N([C@H](C)CO)C[C@@H](C)[C@H](CN(C)Cc1ccc(-c3ccccc3)cc1)O2	-6.2	·	·	-8.9	·	-33.0
CCCOc1ccc2oc(=O)c3c(c2c1)CCCN3C(=O)CN1CCN(c2ncccn2)CC1	·	-6.3	0.7	·	93.6*	·
Cc1cccc(C)c1-n1nnnc1-c1nc2cc3ccccc3cc2[nH]c1=O	47.7	·	·	54.2*	·	-8.7
COCCCNC(=O)C(=O)Nc1ccc2c(c1)N(S(=O)(=O)c1cccs1)CCC2	44.2	-1.8	28.2	62.9*	22.5	9.3
COc1ccc(Cn2c(SCc3cc(C)ccc3C)nc3cc(OC)c(OC)cc3c2=N)cc1	·	?	88.7*	·	95.9*	·
Cc1ccc(-c2ccc(/C=C3\C(=O)ON=C3c3ccccc3)o2)c([N+](=O)[O-])c1	·	29.2	33.7	·	90.7*	·
C/C=C/c1ccc([C@H]2[C@@H](CO)N(C(=O)C3CCCC3)C23CN(C(=O)NC(C)C)C3)cc1	-26.4	·	·	3.2	·	4.9
C[C@H]1CCCCO[C@@H](CN(C)C(=O)Nc2ccc(C(F)(F)F)cc2)[C@@H](C)CN([C@@H](C)CO)C(=O)c2cc(NS(=O)(=O)c3ccc(Cl)cc3)ccc2O1	-2.9	·	·	9.0	·	-8.5
N=C(N)SCP(=O)(c1ccccc1)c1ccccc1	8.4	53.5*	11.0	-2.1	-4.2	-6.7
C[C@@H]1CCCCO[C@H](CN(C)S(=O)(=O)c2cccs2)[C@@H](C)CN([C@H](C)CO)C(=O)c2cc(NC(=O)Nc3cccc4ccccc34)ccc2O1	13.8	·	·	-11.0	·	2.6
CCCCCCCCCCOC(=O)Cn1c(COc2ccccc2C)[n+](C)c2ccccc21	·	18.5	4.7	·	?	17.1
COc1cccc(S(=O)(=O)N2CCCCN3[C@@H](CO)[C@@H](c4ccc(C#CCC(C)C)cc4)[C@@H]3C2)c1	86.1*	·	·	18.2	·	16.2
O=C(NC(=S)NNC(=O)c1cnccn1)c1ccc(F)cc1	-4.1	16.0	-2.5	9.3	66.0	-12.9
CO[C@H]1CN(C)C(=O)c2ccc(NS(=O)(=O)CC(F)(F)F)cc2OC[C@H](C)NC[C@@H]1C	·	·	·	0.4	·	-2.8
COc1ccccc1NC(=O)N1CCCCN2[C@@H](CO)[C@@H](c3ccc(C#CC4CCCC4)cc3)[C@@H]2C1	59.1	·	·	71.1*	·	15.5
